Assay outcomes: PubChem BioAssay, National Center for Advancing Translational Sciences (NCATS)
ALDH1A1 inh-1 = inhibitors of human aldehyde dehydrogenase 1A1; Potency, µM (highest dose often 75.3 µM), actives largely listed as inhibitors; Purified ALDH1A1, NADH fluorescence, propionaldehyde substrate; P00352; 220,000 tested, 7.3% active; active = well fitted inhibition curve with a large enough effect, not every such curve was filed as active; inconclusive = small, poorly fitted or top-dose-only effect, or another doubt; inactive = no such curve, though single readings can be large or run the other way
ALOX12 inhib = inhibitors of human 12-lipoxygenase (ALOX12) | purified 12-hLO, xylenol orange hydroperoxide absorbance | AID 1452 | 150,000 tested, 0.12% active | Potency, µM (doses to about 57.1 µM), usual class: inhibitors; note: nearly all actives have a fitted effect of over 55% in size
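Purified human 12hLO (150 nM), preincubated 15 min with compound, then 40 uM arachidonic acid for 30 min, room temperature, Hepes pH 7.0 with 0.01% Triton X-100. Hydroperoxide detected by ferrous iron/xylenol orange; 573/405 nm absorbance ratio gives reaction progress.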
HPGD inh = inhibitors of human 15-hydroxyprostaglandin dehydrogenase (HPGD); P15428; purified HPGD, NADH fluorescence kinetic, PGE2 substrate; Potency, µM, usual class: inhibitors; 150,000 tested, 4.3% active; AID 894; active = well fitted inhibition curve with a large enough effect, not every such curve was filed as active; inconclusive = small, poorly fitted or top-dose-only effect, or another doubt; inactive = no such curve, though single readings can be large or run the other way
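20 nM HPGD preincubated 15 min at room temperature with compound in 50 mM Tris-HCl pH 8, 0.01% Tween 20. Started with 1 mM NAD+ and 30 uM prostaglandin E2; NADH fluorescence (360/450 nm) read 5 times over 30-s intervals, last minus first.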
aGal spleen mod = inhibitors or activators of human alpha-galactosidase in spleen homogenate. P06280. human spleen homogenate, 4MU-alpha-Gal fluorescence, 40 min. Potency, µM (doses to about 80 µM), usual class: inhibitors. 240,000 tested, 0.008% active. AID 2107
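qHTS titration in buffer at pH 5.0. Alpha-galactosidase activity in spleen homogenate was measured via 4-methylumbelliferone release from 1 mM fluorogenic substrate after 40 min at 37C and a pH 10 stop. AC50 came from Hill fits of control-normalized data.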
GLA inh pH 4.5 = inhibitors of human alpha-galactosidase A at pH 4.5 | P06280 | activity change, negative = inhibition, % at 105 µM | purified enzyme, 4-MU-alpha-Gal fluorescence, pH 4.5 | 230,000 tested, under 10 active
Target sequence (P06280 whole entry, looked up): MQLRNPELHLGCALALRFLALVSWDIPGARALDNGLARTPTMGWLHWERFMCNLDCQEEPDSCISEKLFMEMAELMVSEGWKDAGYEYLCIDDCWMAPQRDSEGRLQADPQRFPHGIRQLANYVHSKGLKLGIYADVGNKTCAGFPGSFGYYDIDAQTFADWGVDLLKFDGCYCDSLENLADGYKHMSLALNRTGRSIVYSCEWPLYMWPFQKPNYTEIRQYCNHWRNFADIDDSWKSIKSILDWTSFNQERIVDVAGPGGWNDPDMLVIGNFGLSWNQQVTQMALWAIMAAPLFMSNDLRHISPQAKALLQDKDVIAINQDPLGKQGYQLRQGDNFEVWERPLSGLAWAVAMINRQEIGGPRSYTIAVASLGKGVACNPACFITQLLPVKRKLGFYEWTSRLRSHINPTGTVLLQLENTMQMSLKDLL
PNC assembly inh = perinucleolar compartment assembly inhibition | 140,000 tested, 3.1% active | AID 2417 | activity change (PNC), negative = inhibition, % at 10 µM | PC3M PTB-GFP, PNC prevalence imaging, 16 h; hits give low values;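 active = readout at or below -70, meaning at least 70% loss of cells showing the perinucleolar compartment, a nuclear body marking cancer cells; inconclusive = readout between -30 and a set limit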
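Compounds are pinned in duplicate onto adhered PC3M cells stably expressing GFP-tagged PTB and incubated 16 h at 37 C. Cells are then fixed, nuclei stained with Hoechst, and PNC-positive cells counted.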
HPGD inh conf = human HPGD enzyme inhibition, confirmation | AID 2429 | recombinant HPGD, NADH fluorescence, PGE2 substrate | Potency, µM (top dose mostly 57.1 µM), actives largely listed as inhibitors | 90 tested, 90% active | shares compounds with HPGD inh; calls by dose curve
ALDH1A1 inh-2 = Blocks ALDH1A1 NADH production, follow-up. shares compounds with ALDH1A1 inh-1. purified ALDH1A1, NADH fluorescence, propionaldehyde/NAD+. Potency, µM (highest dose often 57.1 µM), usual class: inhibitors. 90 tested, 90% active. AID 493210; calls by dose curve
Hits are given with their value; – = inactive; ? = inconclusive; · = not tested or not shown; ! = not active in a repeat; [ ] = another dose, or the depositor's remark. An excerpt weighted towards active compounds, which were near 10% of everything screened. Unless noted, calls come from the whole dose curve; as a rule, active = well fitted curve in the direction sought with a large enough effect; inconclusive = small, poorly fitted or top-dose-only effect, or another doubt; inactive = no such curve, though single readings can be large; an effect the other way counts as inactive or inconclusive.

SMILES	ALDH1A1 inh-1	ALOX12 inhib	HPGD inh	aGal spleen mod	GLA inh pH 4.5	PNC assembly inh	others
Cc1cccc(-n2c(O)c(C=Nc3ccc(S(N)(=O)=O)cc3)c(=O)[nH]c2=O)c1	–	·	·	–	–	·
Cc1nn(Cc2ccccc2)c2c1C(c1ccco1)C(C#N)=C(N)O2 (configuration not stated)	28µM	–	–	–	–	?
COc1ccc2c(c1)CCC1[C@@H]2CCC2(C)[C@@H](NCCCCCCN3C(=O)C=CC3=O)CC[C@@H]12 (some centres not stated)	0.112µM	–	–	–	–	·	ALDH1A1 inh-2=0.501µM
COc1ccc(Nc2ncc(C(=O)N3CCC4(CC3)OCCO4)c3ccccc23)cc1	–	–	22µM	–	–	?
COc1cccc(C(=O)C2CCCN(C3CCOCC3)C2)c1 (configuration not stated)	–	·	·	–	–	·
Clc1cc(Cl)c(Cl)c(Cl)c1	?	–	–	–	·	·
CCC(C=C[C@@H]1OC(=O)C=C[C@H]1C)=C[C@H](C)CC=CC(C)=C[C@@H](C)C(=O)[C@@H](C)[C@H](O)[C@@H](C)CC(C)=CC(=O)O	0.224µM	–[0.00818 µM]	–	–[3.15 µM]	–	·	ALDH1A1 inh-2=1.12µM
CC1(C)N=C(N)N=C(N)N1c1cccc(C(=O)Nc2ccc(S(=O)(=O)F)cc2)c1	–[13.5 µM]	–[11.4 µM]	–	·	·	·
COc1ccc(CN2C(=O)NC(=O)/C(=C/c3ccc([N+](=O)[O-])o3)C2=O)cc1	17.8µM	·	·	–	–	·
O=P1(Nc2ccc(F)cc2)COc2ccccc2OC1	–	–	1.12µM	–	–	–	HPGD inh conf=1µM
COc1ccc(OC)c(C2C(C#N)=C(N)Oc3c2c(C)nn3-c2ccc(C)cc2)c1 (configuration not stated)	?	–	–	–	–	?
COc1ccc(-n2c(-c3ccco3)nc3ccccc3c2=O)cc1	–	·	·	–	–	·
COc1ccc(/C=C/C2=CCN(C)CC2)cc1	25µM	·	·	–	–	·
Nc1cccc2ccccc12	?	–	?	–	·	·
Cc1ccc(/C=C2/C(=O)NC(=O)N(Cc3ccc(F)cc3)C2=O)o1	·	·	·	–	–	·
CC(=O)O[C@H]1CC[C@H]2[C@@H]3CCC4=C[C@@H](C5SCCS5)[C@H](OC(C)=O)C[C@]4(C)[C@H]3CC[C@@]12C	–[13.5 µM]	–[11.4 µM]	–	·	·	·
Cc1ccc(-n2sc3ccccc3c2=O)cc1	10µM	7.94µM	0.631µM	–	–	?	HPGD inh conf=0.562µM
FC(F)(F)c1nc2ccc(SSc3ccc4nc(C(F)(F)F)[nH]c4c3)cc2[nH]1	2.24µM	–[11.4 µM]	3.98µM	·	·	·
NC(=O)CF	·	·	·	–	·	·
CCNCCC1(CC)C(=O)NC(=O)NC1=O	–[13.5 µM]	–[11.4 µM]	–	·	·	·
Cc1cc(C)c(C(=O)CN2CCOCC2)c(C)c1	10µM	–	–	–	–	–
O=C1C=CC[C@@H]2[C@H]3CCCN4CCC[C@@H](CN12)[C@@H]34	–	·	–	–	–	·
Cc1cccc(C(=O)NC(Oc2ccccc2)C(Cl)(Cl)Cl)c1 (configuration not stated)	–	–	–	–	–	–
CN(C)CCC=C1c2ccccc2CCc2ccccc21	18µM!	–	–	–	–	–
O=c1c2ccccc2[se]n1-c1ccccc1	0.22µM	3.2µM	0.63µM	–	–	–
CC(C)N(C(=O)CCl)c1ccccc1	0.0282µM	–	–	–	–	·	ALDH1A1 inh-2=0.0501µM
O=c1oc(Cl)c(Cl)c2ccccc12	0.562µM	–	–	–	–	·	ALDH1A1 inh-2=0.251µM
CN[C@@H](C)[C@H](O)c1ccccc1	0.501µM	·	0.794µM	–	–	·	HPGD inh conf=1.41µM;ALDH1A1 inh-2=0.447µM
